In publication PMC5540273 (PLoS ONE, 2017):

tested on: LTK; conditions: concentration: 1 μM, replicates: in singlicate; n = 1
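Also: KINOMEscan kinase panel screen.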

Point of comparison: `COc1ccc(CSc2nnc(-c3ccc4ncsc4c3)o2)cc1C(F)(F)F`, “%Inh” value 0%. Against it:
- O=C1NC(=O)C(c2ccc(Cl)cc2)=C1Nc1cccc(Cl)c1 [SB-317651] — the same, 0%
- Cc1ccc(NC(=O)Nc2ccccc2F)cc1-c1ccc(C(=O)Nc2ccncc2)cc1 [GSK1398477] — higher, 16%
- Cc1ccc(NC(=O)c2ccc(Cl)cc2)cc1-c1ccc(C(=O)Nc2ccncc2)cc1 [GSK1398467] — higher, 19%
- Cc1ccccc1-c1cc(-c2c[nH]nc2-c2ccccn2)ccn1 [GW680061] — the same, 0%
- CC[C@@H]1CO[C@H](C(=O)Nc2ccccc2)CN1c1cc(-c2ccc3c(N)n[nH]c3c2)nc(NC)n1 [GSK2376236] — higher, 5%
- Cc1ccc(-c2nc(Nc3ccncc3)c3ccccc3n2)s1 [GSK189015] — higher, 1%
- Cc1ccccc1Cn1ccn2c(=O)cc(N3CCOCC3)nc12 [GSK2269905] — the same, 0%
- CS(=O)(=O)CCNCc1nc(-c2ccc3ncnc(Nc4ccc5c(cnn5Cc5ccccc5)c4)c3c2)cs1.Cl.Cl [GW569716] — the same, 0%
- Cc1nccc(-c2c(-c3ccc(F)cc3)ncn2CCCN2CCOCC2)n1.Cl [SB-282975] — higher, 30%
- Cn1cncc1C(=O)NC1CCN(c2ccnc(Nc3ccc(F)cc3)n2)C1 (centres unmarked) [GSK1379717] — higher, 6%
- CN1c2ccc(-c3ccc(C(N)=O)cc3)cc2-c2[nH]ncc2S1(=O)=O — the same, 0%
- CC(C)c1cc(-c2ccc3c(N)n[nH]c3c2)nc(N)n1 [GSK2250882] — the same, 0%
- O=C(Nc1n[nH]c2nc(-c3cccs3)c(Br)cc12)C1CC1 [SB-735297] — the same, 0%
- Cc1ccc(NC(=O)Nc2ccc(Cl)cc2)cc1-c1ccc(C(=O)Nc2ccncc2)cc1 [GSK1398472] — higher, 2%
- Fc1ccc(-c2nn3cccc(F)c3c2-c2ccncc2)cc1 [GW475620] — higher, 8%
- CC(C)c1ccc(O)cc1Nc1ccnc2ccc(C(F)(F)F)cc12 [GW482059] — the same, 0%
- Fc1ccc(-c2nc3n(c2-c2ccncc2)CCS3)cc1 [GI98581] — higher, 22%
- O=C(Nc1n[nH]c2cc(-c3ccsc3)ccc12)C1CC1 [SB-732932] — the same, 0%
- Cc1cnc(N)c(/C=C/c2cncc(C(=O)NCCc3ccc(Cl)cc3Cl)c2)c1.Cl [GSK190937] — the same, 0%
- CC(=O)c1c(C)c2cnc(Nc3ccc(N4CCNCC4)cn3)nc2n(C2CCCC2)c1=O — the same, 0%
- COc1ccc2cc(-c3nc(-c4ccccc4C(C)C)[nH]c3-c3ccncc3)ccc2c1 [SB-660566] — higher, 3%
- CCc1ccc(-c2ccc3c(c2)-c2n[nH]cc2S(=O)(=O)N3C)cc1 — higher, 3%
